For 39 molecules, cytotoxicity call results are on record in the antibiotic and cytotoxicity screens of Wong et al. (2023).

Molecules are shown by their SMILES. About 1,500 (3.8%) of roughly 39,000 compounds were called active. The sample holds actives, similar compounds and a random draw of the others, so the mix is not that of the screen.

The assay relates to HSkMC (human skeletal muscle cells). Put plainly: cytotoxicity call (relative viability < 0.9). The following applies: 10 µM.
Regarding `O=C(C[C@@H]1C[C@@H]2c3cc(NS(=O)(=O)c4ccc(F)cc4)ccc3O[C@@H]2[C@H](CO)O1)NCc1ccc(Oc2ccccc2)cc1`, the cytotoxicity call is “inactive”.
The same measure for `COc1ccc(NC(=O)N(C)C[C@H]2Oc3ccc(NC(=O)Nc4ccc(C(F)(F)F)cc4)cc3CC(=O)N([C@H](C)CO)C[C@H]2C)cc1`: “inactive”.
The same measure for `CC(C)C(=O)NCc1nnnn1-c1ccccc1`: “inactive”; for `C[C@@H]1CCCCO[C@@H](CN(C)C(=O)Nc2ccccc2)[C@H](C)CN([C@H](C)CO)C(=O)c2cc(NC(=O)CCC(F)(F)F)ccc2O1`: “inactive”.
The same measure for `C[C@H](CO)N1C[C@H](C)[C@@H](CN(C)S(C)(=O)=O)OCCCC[C@H](C)Oc2ccc(NS(=O)(=O)c3cn(C)cn3)cc2C1=O`: “inactive”.
In the case of `C[C@@H]1CCCCO[C@H](CN(C)S(=O)(=O)c2ccc(F)cc2)[C@H](C)CN([C@@H](C)CO)C(=O)c2cc(NS(=O)(=O)c3ccc(Cl)cc3)ccc2O1`, the cytotoxicity call is “inactive”.
The same measure for `C[C@H]1CN([C@@H](C)CO)C(=O)Cc2cc(NC(=O)Nc3ccc(Cl)c(Cl)c3)ccc2O[C@H]1CN(C)S(=O)(=O)c1ccc(Cl)cc1`: “active”; for `C[C@@H]1CN([C@@H](C)CO)C(=O)Cc2cc(NS(=O)(=O)c3cn(C)cn3)ccc2O[C@@H]1CN(C)Cc1ccncc1`: “inactive”; for `C[C@@H]1CN([C@H](C)CO)C(=O)c2cc(NC(=O)CCCCCC(=O)Nc3ccccc3N)ccc2O[C@@H]1CN(C)C(=O)Nc1ccccc1`: “inactive”.
To `C[C@]1(C(=O)NCC(F)(F)F)c2ccccc2C(=O)N(Cc2cc(C(F)(F)F)cc(C(F)(F)F)c2)[C@H]1c1ccc(CO)cc1` belongs “inactive”; to `O=C(NC1CCCCC1)N1c2ccccc2C=Cc2ccccc21`, “inactive”; to `Cc1noc(C)c1NC(=O)N(C)C[C@H]1OCCCC[C@@H](C)Oc2ccc(NS(=O)(=O)c3ccccc3)cc2C(=O)N([C@H](C)CO)C[C@H]1C`, “inactive”.
The same measure for `COc1ccc(S(=O)(=O)N2C[C@@H](O)COC[C@@H]3O[C@H](CC(=O)NCCCN4CCOCC4)CC[C@H]32)cc1`: “inactive”; for `O=C(CN1CCOCC1)NCC[C@@H]1CC[C@H](NS(=O)(=O)c2ccc(Cl)cc2)[C@@H](CO)O1`: “inactive”.
Turning to `CC(C)(C)S(=O)N1Cc2cc(C(=O)NCc3ccc(Oc4ccccc4)cc3)nc(-c3cccc(C#CCC4CCCC4)c3)c2[C@@H]1CCO` (some centres undefined), the cytotoxicity call is “active”.
In the case of `C[C@H]1CN([C@@H](C)CO)C(=O)c2cccc(NC(=O)Nc3cccc4ccccc34)c2O[C@@H]1CN(C)C(=O)Nc1ccccc1`, the cytotoxicity call was “active”.
For `Cc1noc(C)c1NC(=O)N(C)C[C@@H]1OCCCC[C@@H](C)Oc2ccc(NC(=O)Nc3ccccc3)cc2C(=O)N([C@@H](C)CO)C[C@@H]1C`, the cytotoxicity call was “inactive”.
Regarding `C[C@@H]1CN([C@@H](C)CO)C(=O)c2cc(NC(=O)Nc3ccc(C(F)(F)F)cc3)ccc2O[C@H]1CN(C)Cc1ccc(-c2ccccc2)cc1`, the cytotoxicity call is “active”.
As for `O=C(C[C@H]1C[C@H]2c3cc(NC(=O)NC4CCCC4)ccc3O[C@H]2[C@@H](CO)O1)NCc1ccc(-c2ccccc2)cc1`, the cytotoxicity call is “inactive”.
To `C[C@H]1CN([C@@H](C)CO)S(=O)(=O)c2ccc(C3=CCCC3)cc2O[C@@H]1CN(C)C(=O)c1cnccn1` belongs “inactive”.
The same measure for `COc1ccc(NC(=O)Nc2ccc3c(c2)C(=O)N([C@@H](C)CO)C[C@H](C)[C@H](CN(C)Cc2ccc(Cl)c(Cl)c2)O3)cc1`: “active”; for `C[C@@H]1CCCCO[C@H](CN(C)Cc2ccc(C(F)(F)F)cc2)[C@H](C)CN([C@@H](C)CO)C(=O)c2cc(NC(=O)Cc3ccccc3)ccc2O1`: “inactive”; for `Cc1noc(C)c1NC(=O)Nc1cccc2c1O[C@H](CN(C)Cc1ccc(Oc3ccccc3)cc1)[C@@H](C)CN([C@@H](C)CO)C2=O`: “inactive”.
To `C[C@H](CO)N1C[C@H](C)[C@@H](CN(C)C(=O)Nc2ccc3c(c2)OCO3)Oc2ccc(NC(=O)Cn3cnnn3)cc2CC1=O` belongs “inactive”.
In the case of `C[C@@H]1CCCCO[C@@H](CN(C)C(=O)Nc2ccc(C(F)(F)F)cc2)[C@@H](C)CN([C@H](C)CO)C(=O)c2cc(NC(=O)CCCCCC(=O)Nc3ccccc3N)ccc2O1`, the cytotoxicity call is “inactive”.
The same measure for `CO[C@H]1/C=C\O[C@@]2(C)Oc3c(C)c(O)c4c(c3C2=O)[C@]2(C=C(NC(=O)/C(C)=C\C=C/[C@@H](C)[C@@H](O)[C@@H](C)[C@@H](O)[C@@H](C)[C@@H](OC(C)=O)[C@@H]1C)C4=O)OCC(=O)O2`: “active”; for `O=C(Nc1ccc(C(F)(F)F)cc1)Nc1cccc(Cl)c1`: “active”; for `Cc1ccc2sc(N(CCCN(C)C)C(=O)c3ccc(S(=O)(=O)N(C)Cc4ccccc4)cc3)nc2c1C`: “active”.
In the case of `Cn1cnc(S(=O)(=O)N[C@H]2CC[C@@H](CC(=O)N3CCN(c4ccccc4)CC3)O[C@H]2CO)c1`, the cytotoxicity call was “inactive”.
For the molecule `Nc1ncnc2c1ncn2C1OC(CO)C(O)C1O` (centres undefined), the cytotoxicity call was “inactive”.
The same measure for `CCCN(C)C[C@H]1OCCCC[C@@H](C)Oc2ccc(NS(C)(=O)=O)cc2C(=O)N([C@H](C)CO)C[C@@H]1C`: “inactive”.
The same measure for `C[C@@H]1CN([C@@H](C)CO)C(=O)Cc2cc(NS(=O)(=O)c3cn(C)cn3)ccc2O[C@H]1CN(C)S(=O)(=O)c1ccc(F)cc1`: “inactive”; for `CC(C)c1ccccc1Cc1cc(C(=O)Nc2ccc(S(=O)(=O)c3ccccc3C(C)(C)C)cc2)c(O)c(O)c1O`: “active”.
The same measure for `Cc1noc(C)c1NC(=O)Nc1ccc2c(c1)C(=O)N([C@H](C)CO)C[C@@H](C)[C@@H](CN(C)S(=O)(=O)c1c(C)noc1C)O2`: “inactive”.
Turning to `C=CCNC(=O)[C@H]1[C@@H]2C(=O)O[C@@H](c3ccccc3)[C@@H](c3ccccc3)N2[C@@H](c2ccc(O)cc2)[C@]12C(=O)Nc1ccc(C#CC3=CCCCC3)cc12`, the cytotoxicity call was “inactive”.
In the case of `COCC#Cc1ccc2c(c1)O[C@@H](CN(C)S(=O)(=O)c1ccc(F)cc1)[C@@H](C)CN([C@H](C)CO)S2(=O)=O`, the cytotoxicity call is “inactive”.
With `CO[C@H](CN(C)C(=O)C1CCOCC1)[C@H](C)CN(C(=O)Nc1ccc(C(F)(F)F)cc1)[C@@H](C)CO`, the cytotoxicity call is “inactive”.
To `CC1=C(C(=O)OCCN(Cc2ccccc2)c2ccccc2)[C@H](c2cccc([N+](=O)[O-])c2)C(P2(=O)OCC(C)(C)CO2)=C(C)N1` belongs “inactive”; to `COc1ccccc1-c1cnc2c(c1)C(=O)N([C@H](C)CO)C[C@@H](C)[C@H](CN(C)C(=O)c1cccnc1)O2`, “inactive”.
